hNpr1 antagonist: antagonists of human natriuretic peptide receptor Npr1; P16066; HEK293 hNpr1 GloSensor cGMP, ANP-stimulated luminescence; Potency, µM (doses to about 46.3 µM), for the others: top-dose activity change, negative = inhibition, most hits filed as inhibitors; actives 1.6% (n = 76,000); calls by dose curve; further: nearly all actives have a fitted effect of over 60% in size
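HEK293 cells stably expressing human Npr1 and cGMP GloSensor pGS-40F, loaded 2 h with 2% GloSensor reagent, given compound 30 min at room temperature. Luminescence read before and 20 min after 0.1 nM hNppA.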
GPT2 inh: blocks human glutamate pyruvate transaminase 2; Q8TD30; Recombinant GPT2, coupled pyruvate oxidase/HRP Amplex Red fluorescence; Potency, µM (doses to about 57.7 µM), without a hit: at the top dose activity change, negative = inhibition, actives largely listed as inhibitors; actives 0.25% (n = 100,000); AID 1671188; further: nearly all actives have a fitted effect of over 60% in size
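Recombinant GPT2 (10ng/uL) with 250uM a-KG and 2mM L-alanine, 30 min at room temperature, in HEPES pH 7.5 buffer. Pyruvate detected by pyruvate oxidase/HRP/Amplex Red fluorescence after 30 min in the dark; AOA (50uM) as positive control.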
HEK cytotox: HEK 293 cell cytotoxicity; HEK 293 viability, ATP luminescence (CellTiter-Glo), 48-72 h; actives 6.6% (n = 94,000); Potency, µM (titrated, usually from 115 µM), for inactives: at the highest dose activity change, negative = cytotoxicity, actives largely listed as inhibitors; further: nearly all actives have a fitted effect of over 60% in size
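ATP-coupled CellTiter-Glo luminescence served as viability read-out, recorded 10 min after reagent addition at room temperature. HEK 293 cells, 250 cells/well, had been incubated with pintool-transferred compound for 48 or 72 hr at 37 degree Celsius.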
FLuc inh: Photinus pyralis luciferase inhibition. P08659. purified P. pyralis luciferase, luminescence, biochemical. Potency, µM (top dose mostly 115 µM), actives largely listed as inhibitors. actives 2.5% (n = 76,000); further: nearly all actives have a fitted effect of over 65% in size
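FLuc 10nM, D-luciferin 10uM, ATP 10uM, Mg acetate 10mM, Tris acetate pH 7.5, Tween/BSA; cpd qHTS; enzyme added last; CCD luminescence.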
3T3 cytotox: NIH 3T3 cell cytotoxicity | Potency, µM (doses to about 96.7 µM), for the others: at the highest dose activity change, negative = cytotoxicity, actives largely listed as inhibitors | actives 4.3% (n = 94,000) | NIH 3T3 viability, CellTiter-Glo ATP luminescence, 48-72 h; further: nearly all actives have a fitted effect of over 55% in size
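ATP-dependent luminescence (CellTiter-Glo) served as the viability signal for NIH 3T3 cells treated with compound for 48 or 72 hr at 37 °C.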
* marks the source's active call; other numbers are inactive results; i = inactive; ? = inconclusive; · = not tested or not shown; [ ] = dose if it differs, or a comment. Shown are actives, neighbours in structure and some others; about 10% of the full set was active somewhere. Unless noted, the call rests on the fitted dose curve; in most records, active means well fitted curve in the direction sought with a large enough effect; inconclusive means small, poorly fitted or top-dose-only effect, or another doubt; inactive means no such curve, though single readings can be large; an effect the other way counts as inactive or inconclusive. On the % scale 0 is the no-effect control and ±100 the full control effect; potency means the concentration at half of the fitted maximal effect.

SMILES	hNpr1 antagonist	GPT2 inh	HEK cytotox	FLuc inh	3T3 cytotox
CCC(c1ccccc1)N1Cc2cc(NS(=O)(=O)c3ccc(F)cc3)ccc2OC(C)C1=O (centres undefined)	-21%	-9%	?	i	14µM*
CN1C[C@@H](NC(=O)c2ccc3c(c2)OCO3)C[C@H]1c1nc(-c2ccc3ccccc3c2)no1	-19%	-16%	79µM*	i	?
Cc1nn2c(c1-c1ccccc1OCc1ccccc1)N(C(=O)C1CCC1)CCC2	1%[70.6 µM]	-8%[88.5 µM]	40µM*	i	?
c1cc(-c2cc(-c3ccncc3)c3cncn3c2)c2[nH]ncc2c1	-24%[70.6 µM]	-30%[88.5 µM]	-45%[172 µM]	i	-45%[138 µM]
COc1ncccc1-c1nccc2c(=O)cc(-c3ccncc3)oc12	13%[70.6 µM]	?	-25%[172 µM]	i	28µM*
Oc1ccc(OCc2ccccc2)cc1	·	-15%	·	·	·
CN(C)CCNC(=O)c1nc2nc(-c3ccccc3)c(-c3ccccc3F)cc2n1C	?	4%[88.5 µM]	50µM*	i	35µM*
COc1ccc(-c2nn(-c3ccccc3)cc2CN2CCCC(C)(O)C2)c(F)c1 (centres undefined)	0%	i[11.5 µM]	89µM*	i	?
C#CCNC(=O)C1CCCN(Cc2cccc(-c3ccccc3OC)c2)C1 (centres undefined)	·	4%	?	·	?
COc1ccc(-c2nnc3ccc(N4CCc5ccccc5C4)nn23)nc1	-4%[70.6 µM]	-6%[88.5 µM]	56µM*	i	?
O=C1NCc2ccccc2CC12CCCN2CC1CCCCC1 (centres undefined)	·	4%	?	·	?
COCCNc1ncc(-c2ccc(SC)cc2)c2c1OCC2	3%[70.6 µM]	2%[88.5 µM]	?	?	?
O=C(c1ccc2nc[nH]c2c1)N1CCCN(c2cc(-c3ccc(Br)cc3)[nH]n2)CC1	-17%	-26%	?	i	-25%
CNC(=O)c1cc(C2CC2)nc2c1c(C1CCN(C(=O)c3cccc(OC)c3)C1)nn2C (centres undefined)	·	·	79µM*	·	?
O=C(CN1C(=O)C(c2ccccc2)=NC12CCCC2)NCc1ccc(F)cc1	-23%	i	40µM*	i	?
CC(C)C[C@@H]1N[C@H](C(=O)NCCN(C)C)Cc2cn(Cc3ccncc3)c3cccc1c23	1%[70.6 µM]	-10%[88.5 µM]	40µM*	i	28µM*
CCCn1cc(-c2ccnc(NC3CCN(Cc4ccccn4)CC3)n2)c(C)n1	-6%	i	28µM*	i	?
O=C(Nc1ccc(Cl)cc1)N1CCn2c(nn(-c3ccc([N+](=O)[O-])cc3)c2=O)C1	?	i	?	?	?
Cn1ccc(C(=O)N2CCC3(CC2)OC(=O)N(Cc2ccccc2)C3(C)c2ccccc2)n1 (centres undefined)	-2%	i	-1%	i	35µM*
CCN1C(=O)C2CC3(CCN(Cc4cn[nH]c4-c4ccccc4)CC3)CN2C1=O (centres undefined)	3%	i	-12%	i	-15%
O=C(NC1CCCC1)c1ccc2nnc(-c3cccc(OC(F)(F)F)c3)n2c1	·	i	?	·	?
Cc1ccc(CN2CCC(N3CCCCCC3=O)CC2)cc1	9%[70.6 µM]	2%[88.5 µM]	-2%[172 µM]	i	-5%[138 µM]
O=C(Cn1c(=O)oc2ccccc21)N1CCCC(Cc2noc(-c3ccccc3)n2)C1 (centres undefined)	7%	i	?	40µM*	-22%
COc1cc(-c2ccc(-c3nc(CC(C)C)no3)cn2)cc(OC)c1OC	1%	4%	?	i	?
CC1=C[C@@H](CN2CCN(c3ccccn3)CC2)[C@H](C(C)C)C[C@H]1Cc1nnc(-c2ccccc2)o1	-28%	?	40µM*	i	?
SMILES	hNpr1 antagonist	GPT2 inh	HEK cytotox	FLuc inh	3T3 cytotox
CCc1[nH]ncc1C(=O)N[C@H]1CC[C@H](Nc2nccc(-c3ccccn3)n2)C1	-1%	0%	?	i	?
C[C@@H]1C(=O)O[C@H]2[C@H]1CC[C@@]1(C)Cc3sc(NC(=O)CN(C)C)nc3[C@@H](C)[C@H]21	16µM*	-15%[88.5 µM]	-9%[172 µM]	3.2µM*	-15%[174 µM]
O=C(Cc1cccc(Cl)c1)N1CCCN(c2ccc3nnc(-c4ccccc4)n3n2)CC1	·	·	-20%	·	?
COc1cc(C(=O)NC2CCN(C)CC2)ccc1Nc1ncc2c(n1)N(C1CCCC1)CC(F)(F)C(=O)N2C	·	1%	·	·	·
O=C(NCc1ccc(Cl)cc1)c1c[nH]c2ncccc12	-2%[70.6 µM]	3%[88.5 µM]	?	28µM*	?
CSc1cccc(NC(=O)N[C@H]2C[C@@H](C(=O)N[C@H](Cc3c[nH]c4ccccc34)C(N)=O)N(C(=O)c3cccn3C)C2)c1	1%	-3%	-7%	i	i
O=C1NCc2ccccc2CC12CCCN(Cc1cccc(OC(F)(F)F)c1)C2 (centres undefined)	·	5%	?	·	?
OCCOc1ccccc1CN1CCCC(Nc2ccc(F)c(F)c2)C1 (centres undefined)	-1%	?	-20%	i	-35%
CCOC(=O)C1CCN(C(=O)C2CCc3nnc(-c4ccc(F)cc4)n32)CC1 (centres undefined)	·	0%	4%	·	-20%
CN1C(=O)c2cccn2CC1C(=O)NCCCN1CCc2ccccc2C1 (centres undefined)	1%	i	-1%	i	-6%
O=C(O)COc1ccc(-c2nccc3c2C(=O)N(Cc2cccc(C(F)(F)F)c2)CC(COc2ccc4cnccc4c2)O3)cc1 (centres undefined)	2%	-8%	i	i	?
NC(=O)c1ccc(-c2nc3c([nH]2)CN(c2ncnc4ccsc24)CC3)cc1	-16%	-2%	32µM*	i	-10%
CCN1CCN(C(=O)c2ccc3nnc(-c4ccoc4)n3c2)CC1	·	0%[88.5 µM]	-4%[172 µM]	·	-8%[138 µM]
Cc1nn(C)c(=O)n1C1CCN(C(=O)Nc2ccc3c(c2)OCCO3)CC1	·	2%	i	·	-1%
COC(=O)[C@@H]1Cc2c([nH]c3ccccc23)[C@H]2C[C@@H](NC(C)C)C[C@@H](c3ccccc3)N21	-15%[70.6 µM]	0%[88.5 µM]	35µM*	?	40µM*
O=[S+]([O-])(c1cccc(C(F)(F)F)c1)N1CCN(c2ccnc3ccnn23)CC1	·	i	?	·	?
CC(C)(C)c1ccc(-c2cc(C[C@H]3CNCC[C@H]3CC(=O)N3CCC(n4c(=O)[nH]c5ccccc54)CC3)no2)cc1	-1%	i	22µM*	i	25µM*
O=C(Cc1ccc(F)cc1)N1CCC2(CC1)CCN(CCc1ccccc1)c1ccccc1O2	21%	i	45µM*	i	?
Cc1ccc(-n2cc(CN(C)C(C)C(=O)N(C)C)c(-c3cccc(C)c3)n2)cc1 (centres undefined)	7%	5%	?	i	?
Cc1cccc(-c2nc3ccc(C(=O)NC4CC4)cc3o2)n1	·	-4%	45µM*	·	?
